# A selection: hits, their analogues and other compounds. The true share with any hit is near 19%.
# HT1080 IDH1KD tx: HT-1080 IDH1 knockdown cell toxicity (counter line); AID 686971; Potency, µM (doses to about 46.1 µM), for the others: at the top dose activity, negative = toxicity, most hits filed as cytotoxic; HT-1080 IDH1 knockdown viability, ATP luminescence, 48 h; 2% of 360,000 active;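 note: potency is the fitted concentration of half-maximal effect; 0% = DMSO wells and -100% = cell-free medium wells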
#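 Cytotoxicity counter-line: IDH1KD HT-1080, 48 h, CellTiter-Glo. Curves classed by r2, magnitude and activity.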
# HT1080NT lethal: kills 2HG-producing HT-1080-NT fibrosarcoma cells; Potency, µM (series often up to 46.1 µM), without a hit: top-dose activity, negative = less viability, most hits filed as cytotoxic; HT-1080-NT fibrosarcoma viability, CellTiter-Glo ATP luminescence, 48 h; 1.6% of 360,000 active;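 note: NT is the 2HG producing partner of a matched IDH1 knockdown line; potency is the fitted concentration of half-maximal effect; 0% = DMSO-treated cells and -100% = media-only wells without cells; nearly all actives have a fitted effect of over 55% in size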
#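 Viability by CellTiter-Glo luminescence after 48 h compound exposure at 37C of HT-1080-NT cells (750/well, RPMI, 5% FBS). % activity scaled between DMSO wells and medium-only wells, then curve-fitted and categorized by curve class.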
# TDP1 cell noCPT: qHTS for Inhibitors of human tyrosyl-DNA phosphodiesterase 1 (TDP1): qHTS in cells in absence of CPT; 15% of 420,000 active; DT40 Tdp1-/- hTDP1 cells, no CPT, ATP luminescence, 48 h; AID 686978, 2013; Potency, µM (series often up to 46.2 µM), without a hit: at the top dose activity change, negative = growth inhibition, actives largely listed as inhibitors; note: potency is the fitted concentration of half-maximal effect; nearly all actives have a fitted effect of over 55% in size
#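 Compound effects on proliferation are scored in DT40 Tdp1-/-;hTDP1 cells in the absence of CPT. ATP levels (CellTiter-Glo luminescence) are recorded after a ≥48 hr, 37 °C incubation.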
# IL1B secr inh: blocks inflammasome-driven IL-1 beta release. THP-1 LPS/ATP IL-1B secretion, AlphaLISA, 16 h; hits give low values. activity change, % at 57.5 µM. 4.7% of 360,000 active. AID 743279; in the data active = activity change below about -50%; inconclusive = mostly about -30% to -49%
#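 Secreted IL-1B measured by AlphaLISA bead assay after 16 h compound exposure of THP-1 cells; compounds (final up to 57.5 uM) added 1 h before LPS (250 ng/mL) and ATP (1.25 mM) stimulation; lower signal means less secretion.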
# DT40 TDP1 CPT: DT40-hTDP1 cell growth loss with CPT; 12% of 420,000 active; AID 686979; chicken DT40 Tdp1-/-;hTDP1 cells + 20 nM CPT, ATP luminescence, 48 h; Potency, µM (highest dose often 46.2 µM), for the others: top-dose activity change, negative = growth inhibition, actives largely listed as inhibitors; note: potency is the fitted concentration of half-maximal effect; nearly all actives have a fitted effect of over 55% in size
#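 Cell growth measured by CellTiter-Glo luminescence after a minimum 48 h, 37 C compound exposure with 20 nM CPT in Tdp1-knockout DT40 cells stably expressing hTDP1, seeded 400/well; qHTS titration format.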
# * marks the source's active call; other numbers are inactive results; ? = inconclusive; . = no result shown. Unless noted, calls come from the whole dose curve; as a rule, active = well fitted curve in the direction sought with a large enough effect; inconclusive = small, poorly fitted or top-dose-only effect, or another doubt; inactive = no such curve, though single readings can be large; an effect the other way counts as inactive or inconclusive. Unless noted, % is set by controls: 0 for no effect and ±100 for the full control effect.
SMILES,HT1080 IDH1KD tx,HT1080NT lethal,TDP1 cell noCPT,IL1B secr inh,DT40 TDP1 CPT
CC(c1nccs1)N(C)C(=O)CCc1nnc(Cc2c[nH]c3ccccc23)o1 (stereo not given),-18.0%,-3.8%,-2.3%,0.0,3.6%
Cc1cc(C)c(NC(=O)CCn2c(=O)c3cccn3c3ccccc32)c(C)c1,.,.,16.4µM*,.,?
CC(C)OC(=O)c1ccc(NC(=O)c2ccco2)cc1,-10.9%,-8.7%,23.1µM*,?,18.4µM*
COc1ccc(N/N=C(/C)c2cnnc(-c3ccccc3)n2)cc1,23.4%,2.5%,?,11.3,?
Nc1nc2ccccc2n1/N=C/c1ccc([N+](=O)[O-])s1,?,-15.3%,2.91µM*,-14.8,2.06µM*
CC1(C)CC(=O)C2=C(C1)OC(N)=C(C#N)C2C#Cc1ccccc1 (stereo not given),?,?,4.61µM*,-96.3*,5.17µM*
CCOc1ccc(NS(=O)(=O)c2ccc3c(c2)NC(=O)CCS3)cc1,.,.,11.6µM*,.,?
Cc1ccc(NC(=O)CSc2nc3ccccc3c3nc(CCn4c(C)nc5ccccc54)nn23)cc1F,.,.,9.2µM*,.,8.2µM*
O=C(CN1CCCC1)NC(c1ccccc1)c1ccccc1,?,?,16.4µM*,-1.2,20.6µM*
CC(=O)Nc1ccc(S(=O)(=O)NCCC(=O)N2CCN(C(c3ccccc3)c3ccccc3)CC2)cc1,-9.1%,-9.3%,16.4µM*,?,?
CC(=O)Nc1c(S(=O)(=O)c2ccccc2)c2nc3ccccc3nc2n1Cc1ccccc1,-13.8%,-12.9%,-13.1%,-11.6,-3.3%
C(=N\N=C\c1ccccn1)/c1ccccn1,18.5%,29.3%,-5.3%,-3.3,16.5%
Cn1c(=O)c2c(nc(NCC(O)CO)n2CCc2ccccc2)n(C)c1=O (stereo not given),4.1%,0.4%,?,12.7,-23.0%
O=C(NCCOC(=O)C1COc2ccccc2O1)c1cccnc1 (stereo not given),17.1%,22.2%,1.4%,-4.7,-2.2%
Cc1cc(Cl)ccc1OCC(=O)NCC(c1cccs1)N1CCOCC1 (stereo not given),-21.0%,-13.0%,16.4µM*,?,?
CCN(C(=O)CN1C(=O)S/C(=C\c2cccc(OC)c2)C1=O)C1CCS(=O)(=O)C1 (stereo not given),-7.1%,5.8%,7.6%,0.0,?
C[C@H]1COc2cccc(N3CCSCC3)c2S(=O)(=O)N1,5.9%,12.4%,-10.9%,28.7,0.8%
CC(=O)OC1CC2(C)/C(=N\O)CCC2C2CCc3cc(O)ccc3C12 (stereo not given),-0.4%,-2.3%,3.2%,60.8,-9.4%
CCOC(=O)c1nnc(-c2ccc(C)cc2)nc1Sc1ccccc1Cl,0.6%,-8.9%,16.4µM*,-96.5*,?
COc1ccc(/C=N\NC(=O)C2COc3ccccc3O2)cc1O (stereo not given),11.6µM*,14.6µM*,?,13.1,14.6µM*
CC(=O)C[C@H](O)CC(=O)[C@@H]1OC(=O)CCCCC/C=C/Cc2ccccc21,10.1%,19.4%,-2.8%,-7.2,6.0%
CN(c1ccccc1)S(=O)(=O)c1ccc(NC(=O)c2ccc(-c3ccccc3)cc2)cc1,-9.2%,?,?,-7.4,20.6µM*
Cc1ccc(N/C(N)=N/c2nc(C)cc(C)n2)cc1,1.1%,0.6%,20.6µM*,-17.5,14.6µM*
CC(C)(C)c1ccc(OCCCCCCN2CCNCC2)cc1,23.1µM*,?,8.2µM*,-80.4*,18.4µM*
O=C(Nc1ccc2nc(SCC(=O)N3CCOCC3)sc2c1)c1cccc(F)c1,.,.,20.6µM*,.,23.1µM*
SMILES,HT1080 IDH1KD tx,HT1080NT lethal,TDP1 cell noCPT,IL1B secr inh,DT40 TDP1 CPT
CC(=O)Oc1ccc2oc(=O)c3c(c2c1)CCCN3C(=O)CN1CCN(c2ncccn2)CC1,-1.2%,1.3%,?,1.6,?
CCN(CC)C(=O)C1=C(C)N(Cc2ccc(F)cc2)C(=O)C(CC(=O)NCCCCc2ccccc2)C1 (stereo not given),-11.2%,-15.2%,20.6µM*,-16.9,?
CCc1ccc(N=C2NC(=O)/C(=C/c3cc(OC)c(O)c(OC)c3)S2)cc1,-11.1%,-3.2%,25.9µM*,11.3,?
Cc1ccc2oc3c(c(=O)c2c1)C(c1ccccc1F)N(CCCN(C)C)C3=O (stereo not given),.,.,-1.9%,.,-11.4%
COc1ccc(CCN2CCC(CNC(=O)c3cnn(-c4cccc(Cl)c4)c3C3CCN(C(=O)OC(C)(C)C)CC3)CC2)cc1,.,.,8.2µM*,.,8.2µM*
Cc1ccccc1N(C)C(=O)c1noc2c1COc1ccccc1-2,.,.,14.6µM*,.,23.1µM*
CCOc1ccc(N(C(C)C(=O)Nc2ccc(OC)cc2)S(C)(=O)=O)cc1 (stereo not given),?,16.4%,-8.9%,12.7,-18.5%
CC(=O)c1ccc(NC(=O)CSc2nc(=O)n3cccc(C)c3n2)cc1,1.5%,17.1%,-29.3%,0.3,-22.3%
C/C(=N/NS(=O)(=O)c1ccc(Cl)cc1)c1cccc(NC(=O)c2ccc(Cl)cc2Cl)c1,-20.2%,-18.7%,?,-9.3,?
CCOC(=O)c1nnc(-c2ccc(C)cc2)nc1Sc1ccc(Cl)cc1,-0.7%,4.3%,8.2µM*,4.9,8.2µM*
COc1ccc(S(=O)(=O)N(C)C[C@@H]2Oc3cc(C#CC4CCCCC4)ccc3S(=O)(=O)N([C@@H](C)CO)C[C@@H]2C)cc1,?,-26.1%,18.4µM*,-52.2*,18.4µM*
COc1cccc(S(=O)(=O)N2CCN(c3nc(-c4cccs4)nc4ccccc34)CC2)c1,0.0%,10.9%,10µM*,.,14.1µM*
CSCC[C@H](NC(=O)[C@H](Cc1ccccc1)NC[C@@H](NC[C@@H](N)CS)C(C)C)C(=O)O,.,.,?,.,-24.3%
COc1ccc(N(C)S(=O)(=O)c2cccc(C(=O)OCC(=O)Nc3cc(C)ccc3OC)c2)cc1,3.1%,-1.3%,?,-22.7,-6.4%
O=C(COC(=O)CCS(=O)(=O)c1ccccc1)Nc1cc(S(=O)(=O)N2CCCCC2)ccc1Cl,-12.4%,-14.0%,-23.0%,-2.7,-10.6%
Cn1cccc1C(=O)N1CCC2(CC1)CCN(c1ccc(-c3ccccc3)cc1)CC2,.,.,8.2µM*,.,9.2µM*
Cc1ccc(Cc2c(-c3cccc(Cl)c3)nc3c(C)cc(Br)cn23)cc1,1.2%,3.9%,20.6µM*,0.0,14.6µM*
COc1ccccc1NS(=O)(=O)c1cc(NC(=O)c2ccc(Cl)nc2)ccc1Cl,?,?,7.31µM*,-63.2*,9.2µM*
